# Data reported in PubChem BioAssay AID493036 (Sanford-Burnham Center for Chemical Genomics, 2011).
# About 560 (0.17%) of roughly 330,000 compounds were called active.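 How the source made its calls: active means activation at or above 40% of the spot to cytoplasm intensity ratio, with at least 20 cells analyzed; inconclusive means wells under 20 cells, flagged as cytotoxic or low count; inactive means the rest.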 For the sample, actives were picked, then their nearest neighbours and some compounds at random.
# Experiments:
# [1] = agonists of human NTR1, primary screen, imaging, U2OS cells, beta-arrestin-GFP, high content (AID 493036); conditions: NTR1-U2OS beta-arrestin-GFP spot imaging, agonist mode; measured here: cell count, cytotoxicity flag; at 20 µM;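 on activation: 0% = DMSO without peptide and 100% = 100 nM NTR1 peptide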
# [2] = biological target: Neurotensin receptor type 1 (Homo sapiens) (UniProt P30989); assay: as above; conditions: NTR1-U2OS beta-arrestin-GFP spot imaging, agonist mode; at 20 µM; stronger effect = higher value
# Chain of Neurotensin receptor type 1 (Homo sapiens) (P30989 whole entry, looked up): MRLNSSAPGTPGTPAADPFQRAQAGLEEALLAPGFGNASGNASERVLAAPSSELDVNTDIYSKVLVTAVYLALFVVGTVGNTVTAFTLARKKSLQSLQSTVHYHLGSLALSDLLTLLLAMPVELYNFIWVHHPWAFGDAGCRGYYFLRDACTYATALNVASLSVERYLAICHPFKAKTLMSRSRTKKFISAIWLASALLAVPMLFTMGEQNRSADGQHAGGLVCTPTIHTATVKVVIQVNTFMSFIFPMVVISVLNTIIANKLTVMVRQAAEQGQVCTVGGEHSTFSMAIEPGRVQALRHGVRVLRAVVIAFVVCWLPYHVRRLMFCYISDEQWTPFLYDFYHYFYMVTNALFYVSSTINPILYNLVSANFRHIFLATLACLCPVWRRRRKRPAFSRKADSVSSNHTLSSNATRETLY
smiles,measurement,setting,value
COc1ccnc(Oc2ccccc2)n1,cell count,[1],45 cells
same,activation,[2],3% (inactive)
CC(=O)N[C@H]1[C@H]([C@H](O)[C@H](O)CO)OC(C(=O)O)=C[C@@H]1O,cell count,[1],69 cells
same,activation,[2],1.8% (inactive)
Cc1cc(C)n(CCNS(=O)(=O)c2ccc(Cl)cc2)n1,cell count,[1],44 cells
same,activation,[2],1.1% (inactive)
CC(C)C(=O)Nc1ccc2c3c(cccc13)CC2,cell count,[1],56 cells
same,activation,[2],0.6% (inactive)
CC1(C)Cc2ccccc2-c2[nH]c(=S)[nH]c(=O)c21,cell count,[1],53 cells
same,activation,[2],0.3% (inactive)
CN1CCN(c2nc(Nc3ccc(O)cc3)nc3ccccc23)CC1,cell count,[1],47 cells
same,activation,[2],0.5% (inactive)
[O-][n+]1onc2c1CCc1[nH]c(-c3ccccc3)nc1-2,cell count,[1],66 cells
same,activation,[2],-0.8% (inactive)
C=CCNc1nc(N)c([N+](=O)[O-])c(NC2CCCCC2)n1,cell count,[1],87 cells
same,activation,[2],5.1% (inactive)
CC(C)(C)Nc1c(-c2cccs2)nc2ccccn12,cell count,[1],43 cells
same,activation,[2],1.2% (inactive)
O=c1oc2ccccc2cc1-c1cn(-c2ccccc2)c(=S)[nH]1,cell count,[1],47 cells
same,activation,[2],6.1% (inactive)
Cc1cccc(-n2c(=O)c3c(C)c(C)sc3n(CC(N)=O)c2=O)c1,cell count,[1],70 cells
same,activation,[2],0.5% (inactive)
O=C(C(c1ccccc1)c1ccccc1)N1CCN(CC(O)COc2ccccc2)CC1 (centres undefined),cell count,[1],88 cells
same,activation,[2],0.6% (inactive)
COCC(C)OC(=O)c1c(N)n(CCCN2CCOCC2)c2nc3ccccc3nc12 (centres undefined),cell count,[1],68 cells
same,activation,[2],-1% (inactive)
Cc1nn(C)c(Oc2ccccc2)c1CCNS(=O)(=O)c1ccc(F)cc1,cell count,[1],76 cells
same,activation,[2],-0.4% (inactive)
NS(=O)(=O)c1ccc(CCNC(=O)c2ccc([N+](=O)[O-])cc2[N+](=O)[O-])cc1,cell count,[1],46 cells
same,activation,[2],-0.2% (inactive)
COc1ccccc1CN(C)c1nnnn1-c1ccccc1,cell count,[1],50 cells
same,activation,[2],1.1% (inactive)
Cc1ccc(C(=O)N/N=C\c2cc(Br)c(Br)o2)cn1,cell count,[1],42 cells
same,activation,[2],3.4% (inactive)
N#CCSc1nc2c(c(=O)n1Cc1ccccc1)C1(CCCC1)Cc1ccccc1-2,cell count,[1],47 cells
same,activation,[2],3.2% (inactive)
CC1=CC=CN2C1=NC(=O)CC2(C)C(=O)N(CC(=O)NC1CCCC1)c1ccccc1C (centres undefined),cell count,[1],39 cells
same,activation,[2],1% (inactive)
CSc1ccc(C#N)cc1NC(=O)c1ccc(Cl)cc1,cell count,[1],46 cells
same,activation,[2],0.4% (inactive)
CN1/C(=C\C(=O)c2oc3ccccc3c2N)C(C)(C)c2ccccc21,cell count,[1],52 cells
same,activation,[2],45.5% (active)
COc1ccccc1-n1c(SCC(=O)Nc2cccc(C(=O)O)c2)nnc1-c1ccccc1O,cell count,[1],50 cells
same,activation,[2],-0.1% (inactive)
Cc1cccc(-c2nc(Nc3ccc(O)cc3)c3ccccc3n2)c1,cell count,[1],84 cells
same,activation,[2],60.9% (active)
COC(=O)c1ccc(COC(=O)CNC(=O)c2cccc(OC)c2)o1,cell count,[1],57 cells
same,activation,[2],-0.3% (inactive)
CCCCN1C(=O)c2ccc(C(=O)Nc3ccc(S(=O)(=O)N(C)C)cc3)cc2C1=O,cell count,[1],77 cells
same,activation,[2],3.1% (inactive)
O=C(N/N=C/c1c(Cl)[nH]c2ccccc12)c1sc2ccccc2c1Cl,cell count,[1],73 cells
same,activation,[2],41.9% (active)
COc1ccc(Cc2nnc(N/N=C/c3ccccc3O)[nH]c2=O)cc1OC,cell count,[1],65 cells
same,activation,[2],0% (inactive)
O=C(N[C@@H](Cc1ccccc1)C(=O)OCc1ccccc1)c1nc[nH]c1C(=O)NC1CCNCC1,cell count,[1],66 cells
same,activation,[2],4% (inactive)
CCOc1ccccc1NC(=O)NC1CCCCCCC1,cell count,[1],52 cells
same,activation,[2],-0.7% (inactive)
CCCCCCSc1ccc(-c2nc3ccc(Cl)cn3c2NCc2ccccc2)cc1,cell count,[1],65 cells
same,activation,[2],-1.8% (inactive)
CCOc1c(N2CCCCC2)c(=O)c1=O,cell count,[1],32 cells
same,activation,[2],2.2% (inactive)
O=C(O)C1CCN(C(=O)OCc2ccccc2)CC1,cell count,[1],88 cells
same,activation,[2],-0.7% (inactive)
N#CC1(NC(=O)COc2ccc3oc4ccccc4c3c2)CCCCC1,cell count,[1],33 cells
same,activation,[2],0.8% (inactive)
Cc1ccc(S(=O)(=O)N2CCOCC2)cc1C(=O)OC1CCCCC1=O (centres undefined),cell count,[1],30 cells
same,activation,[2],0.7% (inactive)
CCOC(=O)/C(=N\Nc1ccccc1[N+](=O)[O-])c1csc(Nc2ccccc2)n1,cell count,[1],59 cells
same,activation,[2],12.7% (inactive)
Cc1cc(Cl)ccc1OCc1nc(-c2ccncc2)no1,cell count,[1],20 cells
same,activation,[2],1.2% (inactive)
Cn1c(-c2ccc(C(=O)c3ccccc3)s2)nc2ccccc21,cell count,[1],111 cells
same,activation,[2],-1.6% (inactive)
Nc1nc(Nc2ccccc2F)nc(NC2CCCCC2)c1[N+](=O)[O-],cell count,[1],83 cells
same,activation,[2],43.1% (active)
CCOC(=O)c1cccc(NS(=O)(=O)c2c(C(=O)N3CCCCCC3)c(C)n(C)c2C)c1,cell count,[1],47 cells
same,activation,[2],1.2% (inactive)
COc1ccc(C)cc1NC(=O)C(Sc1ccccc1)c1ccccc1 (centres undefined),cell count,[1],44 cells
same,activation,[2],1.2% (inactive)
Cc1c(NC(=O)CCC2CCCCC2)cc(C(=O)N2CCOCC2)cc1[N+](=O)[O-],cell count,[1],61 cells
same,activation,[2],1.4% (inactive)
COCCNC(=S)N/N=C/c1c(C)[nH]c2ccccc12,cell count,[1],45 cells
same,activation,[2],1.2% (inactive)
N#Cc1ncc(C(F)(F)F)cc1Oc1cccnc1,cell count,[1],41 cells
same,activation,[2],-0.5% (inactive)
CCCCOc1ccc(N(CC(=O)NC(C)C)C(=O)CCC(=O)Nc2ccccn2)cc1,cell count,[1],43 cells
same,activation,[2],-1.4% (inactive)
COc1cc(OC)cc(C(=O)NNC(=O)CCOc2ccccc2OC)c1,cell count,[1],73 cells
same,activation,[2],-0.7% (inactive)
CN(C)CCNC(=O)C(C(=O)c1ccccc1)n1ccccc1=O (centres undefined),cell count,[1],94 cells
same,activation,[2],-1.5% (inactive)
Cn1c(C(=O)O)ccc1S(=O)(=O)N(Cc1ccccc1)Cc1ccccc1,cell count,[1],65 cells
same,activation,[2],0.5% (inactive)
Cc1ccc(S(=O)(=O)N2CCOCC2)cc1NC(=O)COC(=O)c1cnccn1,cell count,[1],51 cells
same,activation,[2],-0.4% (inactive)
Nc1nc(NCC2CCCO2)nc(Nc2ccccc2F)c1[N+](=O)[O-] (centres undefined),cell count,[1],40 cells
same,activation,[2],0.5% (inactive)
Cc1cc2occ(CC(=O)NNC(=O)c3ccccc3F)c2cc1C,cell count,[1],58 cells
same,activation,[2],0.7% (inactive)
Cc1ccc(N2C(=O)C(NC(=O)c3c(F)cccc3F)(C(F)(F)F)C3=C2CC(C)(C)CC3=O)cc1 (centres undefined),cell count,[1],69 cells
same,activation,[2],4% (inactive)
CCS(=O)(=O)n1nc(-c2ccccc2)nc1SCc1ccccc1,cell count,[1],92 cells
same,activation,[2],6.4% (inactive)
